Out of some 320,000 compounds screened, about 2,100 (0.66%) were called active. Another 53% or so got no clear call; they are omitted. Calls come from the whole dose curve; as a rule, active = well fitted inhibition curve with a large enough effect in the signal ratio, with a control signal flat (not every such curve was filed as active); inconclusive = small, poorly fitted or top-dose-only effect, or effect the other way, or a change in a side signal; inactive = flat fitted curve, though single readings scatter; the % refers to the signal ratio. Shown is part of a subset that was picked to be rich in actives.
Potency is the fitted concentration of half-maximal effect.

The nature of the assay: qHTS Assay for Lipid Storage Modulators in Drosophila S3 Cells.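 For cell number change: cells counted by Cell Tracker Red CMTPX staining in the red channel.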 Conditions: BODIPY lipid droplet fluorescence, 18-24 h, cells fed with added oleic acid; cell number change: measured here: cell count max response; series mostly up to 46.1 µM. Summed up: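 Drosophila S3 cells loaded with oleic acid (400 uM, as added) and compounds at several concentrations; lipid droplets imaged by 488-nm laser-scanning cytometry, 500–530 nm intensity and object ratio to cell channel. Percent activity normalized to 20 uM Triacsin C.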
Background: Quantitative high-throughput screening tests each substance at several concentrations.
As to `CCOc1ccccc1N(CC(=O)Nc1ccccc1C(=O)N1CCCC1)S(C)(=O)=O`, the Potency result is “inactive” and the cell number change was -13.5%. Consider `COc1ccc(C(=O)CC2SC(N)=NC2=O)cc1` (configuration not stated), for which the Potency entry is “inactive” and the cell number change stood at 30%. In the same order, the values of `CCOC(=O)C(NC(=O)N1CCCCC1)(c1ccccc1)C(F)(F)F` (configuration not stated) are “inactive” and -0.413%. Take `CCOC(=O)C1=C(CBr)NC(=O)NC1C` (configuration not stated): the Potency result is “inactive” and the cell number change is -12.6%. On the same counts, the results for `O=C(/C=C/c1ccc([N+](=O)[O-])cc1)c1cccs1` are “inactive” and 1.74%. On the same counts, the results for `Cc1ccc(S(=O)(=O)N2CCOCC2)cc1NC(=O)COC(=O)CNC(=O)c1ccccc1` are “inactive” and 5.41%. In the same order, the values of `CCn1c(=O)n(CC)c2cc(N3CCCC3)c(NC(=O)c3cc(Cl)ccc3OC)cc21` are 5.8 µM (active) and -12.8%. For `CCS(=O)(=O)N1CCCC(C(=O)NCCc2ccccc2)C1` (configuration not stated), the Potency was 25.9 µM (active) and the cell number change was -14.3%. In the same order, the values of `COc1ccccc1NC(=O)/C(C#N)=C/c1ccncc1` are 1.16 µM (active) and -3.78%. In the case of `O=C(COC(=O)c1cc2ccccc2o1)c1ccccc1`, the Potency result was “inactive” and the cell number change is -6.43%.

Turning to `CC1CN(C(=O)CCN2C(=O)c3ccccc3C2=O)CC(C)O1` (configuration not stated), the Potency entry was “inactive” and the cell number change is 7.71%.

As to `C=CCN(C(=O)c1csnn1)C(C(=O)NC1CCCCC1)c1ccc(F)cc1` (configuration not stated), the Potency result was “inactive” and the cell number change was found to be 11.7%. Take `COc1ccc(S(=O)(=O)N2CCOC2CNC(=O)C(=O)NCC(C)C)cc1` (configuration not stated): the Potency entry is “inactive” and the cell number change is -19.7%.

`N#C/C(=C\c1ccc(-c2ccccc2C(=O)O)o1)c1nc2ccccc2[nH]1`: the Potency result was “inactive” and the cell number change is -1.22%. In the same order, the values of `O=C(CN1C(=O)/C(=C\c2cccs2)SC1=S)Nc1cccc(C(=O)O)c1` are “inactive” and 24%. On the same counts, the results for `CCOc1ccc(S(=O)(=O)Oc2ccc3ccccc3c2)cc1` are “inactive” and -10%. On to `Cc1ccc(Cn2nnc3c(=O)[nH]c(C4CCN(S(=O)(=O)c5ccccc5)CC4)nc32)cc1`, for which the Potency result is “inactive”.

Consider `CCCOc1cccc(C(=O)N(Cc2ccco2)C2CCS(=O)(=O)C2)c1` (configuration not stated), for which the Potency entry is “inactive” and the cell number change amounted to -9.39%. `Cc1ccc2oc(C(=O)N3CCC(C(N)=O)(N4CCCCC4)CC3)c(C)c2c1`: the Potency was 18.4 µM (active) and the cell number change came out at -4.2%. On the same counts, the results for `Cc1cc(C)c2c(N)c(C(=O)NC3CC3)sc2n1` are “inactive” and 14.6%.

With `CC(=O)c1c(C)n(CC(=O)NCc2ccc3c(c2)OCO3)c2ccccc12`, the Potency entry is “inactive”. For the compound `Cc1ccc(-c2nc(C#N)c(NCCN3CCCCC3)o2)cc1`, the Potency result is “inactive” and the cell number change turned out to be 1.25%.

As for `CC(C)(C)OC(=O)N1CCN(c2ccc(NC(=O)c3ccco3)cc2)CC1`, the Potency was 3.26 µM (active) and the cell number change is 4.03%. `CCC(C)(C)n1nnnc1C(c1cccc(C#N)c1)N1CCN(c2cccc(C)c2C)CC1` (configuration not stated): the Potency result was “inactive” and the cell number change was 0.845%. As to `CCc1ccc(C(=O)Nc2ccc3c(c2)n(C)c(=O)n3C)cc1`, the Potency result is “inactive” and the cell number change was -19.7%. In the case of `COc1cccc(N2CCN(c3nc(C)cc(=O)[nH]3)CC2)c1`, the Potency entry was “inactive” and the cell number change is 15.9%. Consider `O=C(Nc1ccc(Cl)cn1)c1cccc(S(=O)(=O)N2CCCCC2)c1`, for which the Potency result is “inactive” and the cell number change is 14.3%. On the same counts, the results for `CCOC(=O)C1=C(C)NC(=O)NC1c1ccc(OC(=O)c2ccco2)cc1` (configuration not stated) are “inactive” and -14%. Consider `Cc1ccc(C(CNC(=O)Nc2cccc(C)c2)N2CCN(C)CC2)cc1` (configuration not stated), for which the Potency entry was “inactive” and the cell number change came to -5.52%. For the compound `O=C(N/N=C/c1ccc2ccccc2c1)c1ccc(COc2ccc3c(c2)CCC3)o1`, the Potency result is “inactive” and the cell number change was -8.3%. In the same order, the values of `O=C1Nc2ccc(Br)cc2C1(O)c1ccccc1` (configuration not stated) are “inactive” and 20.9%. On the same counts, the results for `CC1=NN(C(C#N)c2ccc(F)cc2)C(c2ccccc2)C1` (configuration not stated) are “inactive” and -11.4%. On the same counts, the results for `c1ccc(CNc2ncnc3sccc23)cc1` are 16.4 µM (active) and -15.5%. Take `CCOCCCNS(=O)(=O)c1cc2[nH]c3c(c2cc1C)C(=O)CC(C)(C)C3`: the Potency entry is “inactive” and the cell number change turned out to be 16.9%. On the same counts, the results for `CCN(C(=O)CCN1C(=O)/C(=C/c2ccccc2)SC1=S)C1CCS(=O)(=O)C1` (configuration not stated) are 18.4 µM (active) and -2.83%. On the same counts, the results for `COc1cc(NCC(=O)Nc2cccc(S(=O)(=O)N3CCCCC3)c2)cc(OC)c1OC` are “inactive” and -2.08%. As for `C[C@H](NC(=O)CCCOc1ccc(Cl)cc1Cl)c1nnc2ccccn12`, the Potency was 18.4 µM (active) and the cell number change is 5.34%. Take `O=C(COC(=O)CSc1cc(Cl)ccc1Cl)Nc1ncc(C(F)(F)F)cc1Cl`: the Potency result was “inactive” and the cell number change was 1.5%.

Turning to `Cc1ccc(NC(=S)N/C(=N/S(=O)(=O)c2ccccc2)c2ccccc2)cc1`, the Potency entry was “inactive”. Turning to `Cc1ccc(C)c2[nH]c(=O)c(CCNC(=O)c3ccc(S(=O)(=O)N4CCCC4)cc3)cc12`, the Potency is 13 µM (active) and the cell number change is -19%. For the compound `NC(=O)C1CCCN(Cc2ccc3ccccc3c2)C1` (configuration not stated), the Potency entry is “inactive” and the cell number change is 10.8%. In the same order, the values of `CCC(OC(=O)c1cccs1)C(=O)NCc1ccc(C)cc1` (configuration not stated) are “inactive” and -0.108%.

For `CCOc1ccc(N(CC(=O)NC2CCCCCC2)S(=O)(=O)c2ccccc2)cc1`, the Potency result was “inactive” and the cell number change is 24.3%.

Take `O=C(COC(=O)C1COc2ccccc2O1)Nc1cccc(Cl)c1` (configuration not stated): the Potency entry is “inactive” and the cell number change came to -13.4%.

`Cc1ccc(NS(=O)(=O)c2ccc3c(c2)NC(=O)CO3)c(C)c1`: the Potency result was “inactive” and the cell number change came to -9.44%.

As to `CCOc1ncccc1C(=O)N(CC)CC(=O)NCc1ccc(F)cc1`, the Potency was 3.66 µM (active) and the cell number change was 4.96%. Consider `COc1ccccc1C(=O)Nc1sc2c(c1C(N)=O)CCCC2`, for which the Potency result is “inactive” and the cell number change was -22.3%.

Turning to `S=C(NC1CC1)N1CCCc2ccccc21`, the Potency entry is “inactive”.

On to `O=C(NCCCO)/C(=C\c1cn(-c2ccccc2)nc1-c1cccnc1)NC(=O)c1ccccc1`, for which the Potency entry was “inactive” and the cell number change stood at 19.4%. Take `Cn1cnc(S(=O)(=O)N2CCN(c3cccc(C(F)(F)F)c3)CC2)c1`: the Potency entry is “inactive” and the cell number change stood at 3.98%.

In the case of `CN(CC(=O)Nc1ccc(F)cc1)C(=O)c1ccncc1`, the Potency is 1.64 µM (active).

In the case of `Cc1ccsc1/C=N/n1cnnc1`, the Potency result is “inactive” and the cell number change was 4.23%. On the same counts, the results for `O=C(NCn1cnccc1=O)c1ccccc1` are 20.6 µM (active) and 1.39%. Regarding `COc1ccc(C)cc1N1CC(C(=O)Nc2ccccc2N2CCCCC2)CC1=O` (configuration not stated), the Potency is 1.03 µM (active) and the cell number change is 3.68%.

As for `CC1CCCCN1C(=O)/C(=C\c1ccccc1)c1ccccc1` (configuration not stated), the Potency result is “inactive” and the cell number change is 7.23%. Consider `O=C(COc1ccc(Br)cc1)NCCCn1ccnc1`, for which the Potency entry is “inactive” and the cell number change was 9.25%. On the same counts, the results for `CN(Cc1c(C(=O)N/N=C/c2ccc(O)cc2)nnn1-c1nonc1N)c1ccccc1` are “inactive” and -9.24%. In the same order, the values of `COC(=O)NNC(=O)c1ccccc1OC` are “inactive” and -18.2%. On the same counts, the results for `CCOC(=O)N1CCN(Cc2nnc(-c3ccccc3C)o2)CC1` are “inactive” and 3.5%. Consider `Cc1ccc(OCCSc2ncnc3sc(C)c(C)c23)cc1C`, for which the Potency entry was “inactive” and the cell number change turned out to be -4.8%.

As for `COc1ccccc1NC(=O)CCc1c(C)[nH]c(=O)c(C#N)c1C`, the Potency entry was “inactive” and the cell number change is 16.5%.
